Results reported in PubChem BioAssay AID1835 (Johns Hopkins Ion Channel Center, 2009).
Hit rate of the full screen: of about 2,400 compounds, about 750 (31%) were called active. Some of the results follow. Unmarked numbers belong to inactive results.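 Rule for the calls: active = median signal gain over dofetilide-blocked control wells reaching their mean plus 3 SD, so readout 1 at least 0; inactive = the rest.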

Biological target: Voltage-gated inwardly rectifying potassium channel KCNH2 (Homo sapiens) (UniProt Q12809)
Sequence (Q12809 whole entry, looked up): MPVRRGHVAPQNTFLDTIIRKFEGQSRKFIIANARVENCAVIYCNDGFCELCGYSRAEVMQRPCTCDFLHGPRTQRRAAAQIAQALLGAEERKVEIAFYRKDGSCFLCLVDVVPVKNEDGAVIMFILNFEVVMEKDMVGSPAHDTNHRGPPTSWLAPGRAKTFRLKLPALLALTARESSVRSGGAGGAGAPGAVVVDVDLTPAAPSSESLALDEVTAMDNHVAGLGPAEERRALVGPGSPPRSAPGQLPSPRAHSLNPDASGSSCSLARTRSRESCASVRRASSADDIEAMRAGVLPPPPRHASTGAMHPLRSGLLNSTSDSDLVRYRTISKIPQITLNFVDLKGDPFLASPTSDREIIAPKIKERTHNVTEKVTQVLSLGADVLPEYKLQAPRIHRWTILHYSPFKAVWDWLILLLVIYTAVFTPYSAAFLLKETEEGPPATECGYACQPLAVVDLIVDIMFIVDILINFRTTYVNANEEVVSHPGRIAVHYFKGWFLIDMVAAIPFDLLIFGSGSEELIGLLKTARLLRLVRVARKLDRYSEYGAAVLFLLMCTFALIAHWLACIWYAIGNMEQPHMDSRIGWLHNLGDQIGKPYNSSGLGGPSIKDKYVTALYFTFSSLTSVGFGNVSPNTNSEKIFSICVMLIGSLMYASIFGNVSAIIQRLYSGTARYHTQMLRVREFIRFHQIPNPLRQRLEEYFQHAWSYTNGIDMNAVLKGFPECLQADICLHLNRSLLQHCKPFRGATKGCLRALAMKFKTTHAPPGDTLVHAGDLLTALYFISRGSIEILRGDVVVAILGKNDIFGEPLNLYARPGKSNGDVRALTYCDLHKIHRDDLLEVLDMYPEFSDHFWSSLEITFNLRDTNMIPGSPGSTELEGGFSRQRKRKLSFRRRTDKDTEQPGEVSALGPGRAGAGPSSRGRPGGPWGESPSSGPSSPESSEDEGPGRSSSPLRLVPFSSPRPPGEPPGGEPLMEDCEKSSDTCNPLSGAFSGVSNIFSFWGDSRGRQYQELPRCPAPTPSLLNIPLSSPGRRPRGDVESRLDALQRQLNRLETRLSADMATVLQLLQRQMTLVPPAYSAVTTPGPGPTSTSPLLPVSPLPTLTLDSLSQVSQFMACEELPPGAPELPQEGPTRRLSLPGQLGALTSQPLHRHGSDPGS
Experiment: hERG protection against dofetilide inhibition, confirmation, cell-based, thallium flux, duplicate retest, dofetilide IC70 (AID 1835)
Conditions: hERG cell line, FluxOR thallium flux, dofetilide-blocked; at 10 µM; active compounds read high

| SMILES | activity increase over dofetilide control, less the hit threshold |
| --- | --- |
| C=C(C)Cc1c(C)nc(-c2ccccc2)[nH]c1=O | -19% |
| CC(=O)N1C(=O)/C(=C2\SC(=S)N(NC(=O)c3ccc(O)cc3)C2=O)c2ccccc21 | -3% |
| S=c1[nH]nc(-c2n[nH]c3c2CCC3)n1/N=C/C=C/c1ccccc1 | -27% |
| O=C(NC(=S)Nc1ccccc1)c1csnn1 | 88% (active) |
| O=[N+]([O-])c1cccc(NC(=S)Nc2nc(-c3ccccc3Cl)cs2)c1 | -7% |
| CCOc1ccc(-c2cccc(NC(=O)c3ccc(Br)o3)c2)nn1 | -26% |
| CC(C)CC1C(C#N)=C(N)Oc2n[nH]c(-c3cccs3)c21 (centres undefined) | -16% |
| CCOC(=O)NC(=O)/C(C#N)=N\Nc1ccc(Cl)cc1 | -17% |
| O=C(O)CNC(=O)c1ccc(NC(=O)/C(=C/c2ccccc2)NC(=O)c2ccco2)cc1 | -13% |
| Cc1ccc(C)c(OCc2cc(C(=O)N3CCNC(=O)C3)no2)c1 | -7% |
| CCC[C@H]1COCCS(=O)(=O)N1Cc1ccc(Br)cc1 | -4% |
| O=C(OCc1ccc([N+](=O)[O-])cc1)c1cc2ccccc2oc1=O | -25% |
| CNC(=O)NC(=O)C(C)N1CCN(C/C=C/c2ccccc2)CC1 (centres undefined) | -16% |
| Cc1ccc(O)c(C(=O)CC(=O)c2ccccc2Cl)c1 | -2% |
| COc1ccc(S(=O)(=O)Nc2ccc(O)c3ccccc23)cc1 | -21% |
| O=c1c2ccccc2nc(-c2ccccc2)n1O | -7% |
| O=C(CN1C(=O)S/C(=C\c2cc(Cl)c(O)c(Cl)c2)C1=O)Nc1ccccc1 | -21% |
| CCOC(=O)/C=C/c1ccc2c(c1)S(=O)(=O)N(c1cccc(OC)c1)[C@H]2CC(=O)OCC | -20% |
| Cc1cccc(NC(=S)N/N=C2\CC(C)(C)Oc3ccc(O)cc32)c1 | -5% |
| Cc1cc(=O)[nH]c(=S)n1-c1ccccc1 | -14% |
| O=C(NCCOC(=O)c1ccc([N+](=O)[O-])cc1)c1cccnc1 | -4% |
| CCCCNC(=O)N1CCCC(C(=O)c2cc(C)c(OC)c(C)c2)C1 (centres undefined) | -22% |
| CCOC(=O)C1C(c2ccccc2)C(C(=O)OCC)C1c1ccccc1 (centres undefined) | -6% |
| Nc1nnc(SCC(=O)OCc2ccc(F)cc2)s1 | -27% |
| COCCNC(=O)CN(C(=O)c1ccc(N2CCCC2)nc1)c1ccccc1 | -15% |

| SMILES | activity increase over dofetilide control, less the hit threshold |
| --- | --- |
| COc1ccc(/C=C/c2cc(=O)c3cc(Cl)ccc3o2)cc1 | 56% (active) |
| COc1ccc(-c2nc3ccc(C(=O)NCC(OC)OC)cc3nc2-c2ccc(OC)c(OC)c2)cc1OC | -14% |
| O=c1c2cc(Br)ccc2nc(-c2ccccc2)n1O | 45% (active) |
| O=C(COc1ccccc1)Nc1ccc(F)cc1 | -27% |
| CCc1ccc(/C=c2\s/c(=C\C(=O)C(C)(C)C)[nH]c2=O)cc1 | -6% |
| CNC(=O)c1ccc(NC(=O)CN2c3cccc4cccc(c34)S2(=O)=O)cc1 | 61% (active) |
| CC1CCc2c(sc3[nH]c(=S)n(C)c(=O)c23)C1 (centres undefined) | 82% (active) |
| Cc1nnc(NC(=O)C2CCCN(S(=O)(=O)c3ccccc3C(F)(F)F)C2)s1 (centres undefined) | 4% (active) |
| O=c1[nH]c2ccc(S(=O)(=O)NCc3ccccc3)cc2[nH]1 | -5% |
| COc1ccc(-c2csc(NC(=S)NC(=O)c3cccs3)n2)cc1OC | -1% |
| COC(=O)C1=C(C)NC2=C(C(=O)CCC2)C1c1ccc(-c2ccsc2C(=O)OC)o1 (centres undefined) | 26% (active) |
| N#C/C(=C\c1ccc(-c2ccccc2Cl)o1)C(=O)Nc1nc2ccccc2s1 | -6% |
| C=CCN(c1ccc(Cl)cc1)S(=O)(=O)c1cccc(C(=O)O)c1 | 6% (active) |
| Cn1nnnc1Sc1ncnc2scc(-c3ccc(F)cc3)c12 | -12% |
| C=CCNC(=S)N/N=C(\C)c1ccc(OC)cc1 | -4% |
| COc1ccccc1CNC(=O)COC(=O)c1ccccn1 | -13% |
| COc1ccc(C(=O)NC(=S)N2CCC(C)CC2)cc1Br | 26% (active) |
| CCN(CC)S(=O)(=O)c1ccc2[nH]c(=O)cc(C(=O)Nc3cccc(C(C)=O)c3)c2c1 | -4% |
| CN1CCN(S(=O)(=O)c2cccc(S(=O)(=O)c3ccc(Cl)cc3)c2)CC1 | -10% |
| CCSc1nnc(NC(=O)CC(C)C)s1 | 3% (active) |
| O=C(CCC(=O)Nc1ccccc1)NNC(=O)c1ccco1 | -12% |
| CCc1ccc(NC(=S)NC(=O)c2c(-c3ccccc3Cl)noc2C)cc1 | -2% |
| O=S(=O)(NC(=S)NC1CCCCC1)c1ccc(Br)cc1 | 12% (active) |
| CCOC(=O)NC(=S)Nc1ccc(C(C)(C)C)cc1Br | 23% (active) |
| COc1ccc(-n2nc(C(=O)NCC(=O)NCc3ccc(F)cc3)c3ccccc3c2=O)cc1OC | -13% |

| SMILES | activity increase over dofetilide control, less the hit threshold |
| --- | --- |
| O=C(NCCCN1CCCC1=O)c1ccc(OC(F)(F)F)cc1 | -18% |
| CSc1nc2c(c(=O)[nH]1)C(c1ccccc1Cl)CC(=O)N2 (centres undefined) | 17% (active) |
| O=C(C1CC(=O)N(c2ccc3c(c2)OCCO3)C1)N1CCCC(C(F)(F)F)C1 (centres undefined) | -15% |
| COc1cc(Cl)c(C)cc1NC(=O)CSc1sc2c(O)cc(=O)[nH]c2c1C#N | 1% (active) |
| CC(C)C(NC(=O)c1ccccc1)C(=O)N/N=C\c1ccco1 (centres undefined) | -17% |
| CC(C)c1ccc(CNc2nc3nc4c(c(=O)n3[nH]2)CCC4)cc1 | -6% |
| O=C(NC(=S)Nc1ccccc1N1CCCC1)c1ccco1 | 4% (active) |
| S=C(NCCc1ccccc1)NCCN1CCOCC1 | -10% |
| O=C(Nc1nc(=S)ss1)c1ccc(Cl)cc1Cl | 70% (active) |
| Cc1cc(C)cc(NC(=O)CSc2nnc(CN3CCOCC3)n2C)c1 | -13% |
| O=C1c2cccc3cccc(c23)C(=O)C1(O)O | -24% |
| O=C(c1ccc(Cl)c(S(=O)(=O)N2CCCC2)c1)N1CCN(c2ccccc2F)CC1 | -1% |
| CCN(CCCn1c(=S)[nH]c2ncccc2c1=O)c1ccccc1 | -2% |
| CCn1ccnc1CN1CCCC(CO)(Cc2cccc(OC)c2)C1 (centres undefined) | -11% |
| S=C(N/N=C/c1ccc(Cl)cc1)N1CCOCC1 | -47% |
| COc1ccccc1CNC(=O)CCCC(=O)n1ncc2cc(C)ccc21 | -12% |
| O=C(COc1ccc(S(=O)(=O)NCc2ccccc2)cc1Cl)NCC1CCCO1 (centres undefined) | -26% |
| Cc1ccc(NC(=O)CN2C(=O)S/C(=C\c3ccc(-c4cccc(C(=O)O)c4C)o3)C2=O)cc1 | 25% (active) |
| Cc1ccc(NC2=CC(=O)OC(C)C2)cc1 (centres undefined) | -4% |
| COc1ccc(C(=O)NC(=S)N(Cc2ccccc2)Cc2ccccc2)cc1 | 43% (active) |
| CCC(=O)Nc1ccc(C(=O)NNC(=O)c2cc([N+](=O)[O-])cc([N+](=O)[O-])c2)cc1 | -13% |
| O=C(Nc1ccccc1)OCCCCCOC(=O)Nc1ccccc1 | -11% |
| Cc1cccc(N2CCN(C(=O)CNC(=O)c3cccc([N+](=O)[O-])c3)CC2)c1C | 13% (active) |
| O=C(NC(=S)Nc1ccccc1)c1cc(-c2ccccc2)nc2ccccc12 | 8% (active) |
